Source: PubChem BioAssay (National Center for Advancing Translational Sciences (NCATS))
Rows were chosen to be rich in hits. Some 21% of all compounds tested hit in one or more screens of this group.
DRD3 agonist: agonists of human D3 dopamine receptor; P35462; D3R DiscoveRx beta-arrestin cells, luminescence, 90 min; max activation, %; 410,000 compounds, 0.58% hits; AID 652048; in the data active = max activation above about 30%; also: 0% is about no effect
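Agonist-mode cell screen: cells plated at 1500/well and incubated overnight at 37 °C, then exposed to library compounds for 90 min at 37 °C. Detection reagent was added for 30–60 min at room temperature, and luminescence was read.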
IL-1B inflam inh: inhibitors of inflammasome signaling (IL-1 beta secretion). activity change, % at 57.5 µM. 360,000 compounds, 4.7% hits. AID 743279. THP-1 LPS/ATP IL-1B secretion, AlphaLISA, 16 h; stronger effect = lower value; in the data active = activity change below about -50%; inconclusive = mostly about -30% to -49%; also: % is scaled to controls: 0 for no effect and ±100 for the full control effect
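Secreted IL-1B measured by AlphaLISA bead assay after 16 h compound exposure of THP-1 cells; compounds (final up to 57.5 uM) added 1 h before LPS (250 ng/mL) and ATP (1.25 mM) stimulation; lower signal means less secretion.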
TDP1 cell CPT: growth inhibition of DT40 Tdp1-/-;hTDP1 cells with camptothecin (screen for TDP1 inhibitors) | chicken DT40 Tdp1-/-;hTDP1 cells + 20 nM CPT, ATP luminescence, 48 h | Potency, µM (doses to about 46.2 µM), inactives show at the top dose activity change, negative = growth inhibition, hits mostly inhibitors | 420,000 compounds, 12% hits | AID 686979; also: potency is read from the fitted curve at half-maximal effect; % is scaled to controls: 0 for no effect and ±100 for the full control effect; nearly all actives have a fitted effect of over 55% in size
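Chicken DT40 Tdp1-/- cells complemented with human TDP1, 400 cells/well, exposed to compounds plus 20 nM camptothecin for at least 48 h at 37 C; viability read as ATP content by CellTiter-Glo luminescence.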
DT40 TDP1 no CPT: qHTS for Inhibitors of human tyrosyl-DNA phosphodiesterase 1 (TDP1): qHTS in cells in absence of CPT; DT40 Tdp1-/- hTDP1 cells, no CPT, ATP luminescence, 48 h; Potency, µM (top dose mostly 46.2 µM), without a hit: at the highest dose activity change, negative = growth inhibition, most hits filed as inhibitors; 420,000 compounds, 15% hits; also: potency is read from the fitted curve at half-maximal effect; % is scaled to controls: 0 for no effect and ±100 for the full control effect; nearly all actives have a fitted effect of over 55% in size
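A cellular qHTS used chicken DT40 cells lacking endogenous Tdp1 but carrying stably transfected human TDP1. Compounds were applied without camptothecin, and cell growth kinetics were judged by ATP-dependent luminescence after ≥48 hr.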
D3 antag: blocks the human D3 dopamine receptor; AID 652054; max response, negative = inhibition, %; P35462; 360,000 compounds, 2.5% hits; D3R cells, DiscoveRx beta-arrestin luminescence, antagonist mode; stronger effect = lower value; in the data active = max response below about -50%; inconclusive = no clear call, values can overlap the other calls; also: % is scaled to controls: 0 for no effect and ±100 for the full control effect
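Cells expressing the human receptor were seeded at 1500 cells/well, incubated overnight at 37 degrees C in 5% CO2, then exposed to library compounds with dopamine controls for 90 minutes at 37 degrees C before luminescent detection.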
ClpP mod: qHTS Assay for Activators of ClpP; ATP-dependent Clp protease proteolytic subunit (Bacillus subtilis (strain 168)), P80244; purified B. subtilis ClpP, FRET peptide cleavage, 20 min; Potency, µM (doses to about 57.5 µM), for inactives: at the top dose activity change, negative = active; 340,000 compounds, 1.9% hits; active = well fitted falling curve with a large enough effect; inconclusive = small, poorly fitted or top-dose-only effect; inactive = no such curve, though single readings can be large or run the other way; also: potency is read from the fitted curve at half-maximal effect; the source files actives as falling curves though it sought activators and does not explain the sign; nearly all actives have a fitted effect of over 65% in size
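Buffer: 100 mM Tris/HCl pH8, 100 mM KCl, 0.05% low protease BSA, 2.5% glycerol, 0.01% Tween-20. ClpP 10 microg/mL final; 20 min RT; delta FRET normalized to ADEP and DMSO controls.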
Active calls of the source: *; ? = inconclusive; · = no result given; [ ] = remark or other dose. Unless noted, calls follow the shape of the dose curve; as a rule, active = well fitted inhibition curve with a large enough effect; inconclusive = small, poorly fitted or top-dose-only effect; inactive = flat fitted curve, though single readings scatter.

SMILES	DRD3 agonist	IL-1B inflam inh	TDP1 cell CPT	DT40 TDP1 no CPT	D3 antag	ClpP mod
Cc1cccc(Cn2c(SCc3ccc(C(=O)NCc4ccccc4F)cc3)nc3ccncc32)c1	-20	·	?	23µM*	·	-18%
CN(C)c1nnnn1-c1ccc(Oc2ncc(C(F)(F)F)cc2Cl)cc1	-4	28	-10%	?	-2	·
Cc1ccc(-n2ncc(C(=O)NCCCN3CCc4ccccc4C3)c2C2CCN(C(=O)OC(C)(C)C)CC2)cc1C	-29	·	?	?	·	-2%
ClCc1cc2ccccc2nc1Cl	6	0	10µM*	8.2µM*	8	0%
COc1cc(C(=O)N2CC(=O)Nc3ccc(C)cc3C2c2ccc(F)cc2)cc(OC)c1OC (stereo not given)	-22	·	?	?	·	-1%
O=C(/C=C/c1ccc(Br)o1)NCc1ccccc1	-7	20	-4%	-25%	6	-6%
CCN(c1ccccc1)S(=O)(=O)c1ccc(OC)c(NC(=O)CNC)c1	1	0	5%	-27%	-6	·
CCOc1ccc(OCC)c(NC(=O)CN2CCN(c3cc(C)ccc3C)CC2)c1	4	-24	21µM*	23µM*	14	-1%
COC(=O)c1ccc2nc(Nc3nc4c(F)cc(F)cc4s3)sc2c1	23	22	?	16µM*	14	32µM*
c1ccc(CNc2cnccn2)cc1	6	-1	-6%	0%	21	3.2µM*
COC(=O)C1CC2=C(CCCC2=O)N(c2ccccc2)C1=O (stereo not given)	-16	22	-14%	-2%	?	-5%
CN(C)C(C(=O)Nc1cc(Cl)cc(Cl)c1)c1ccccc1 (stereo not given)	-13	?	-3%	?	-18	·
COc1ccc(-c2nc3ccccc3n3c(-c4ccc(OC)cc4)c4c(=O)n(C)c(=O)n(C)c4c23)cc1	-8	·	?	?	·	-2%
CCOc1ccc(NC(=O)c2ccccn2)cc1	-3	-4	-45%	13µM*	-14	0%
COCC(=O)OC/C(O)=C(\C#N)c1nc2ccccc2[nH]1	1	-104*	2.9µM*	2.6µM*	2	·
CCOC(=O)c1noc2c1CCC2	-1	2	22%	14%	21	-1%
CCn1c(=O)c(C(=O)CN2CCN(S(=O)(=O)c3cc(C)ccc3C)CC2)c(N)n(Cc2ccccc2)c1=O	-4	0	10µM*	16µM*	5	1%
O=C(Nc1cccc(C(F)(F)F)c1)c1cccnc1NCCc1ccccc1	1	-67*	?	16µM*	-7	28µM*
CCC(CC)C(=O)Nc1cccc(S(=O)(=O)c2cccc(NC(=O)C(CC)CC)c2)c1	-1	35	-17%	-2%	13	28%
Cc1nc(=S)c2c([nH]1)-c1ccccc1CC21CCCCC1	21	1	21µM*	18µM*	20	·
COc1ccccc1NC(=O)c1cc(C(=O)Nc2ccccc2OC)cc([N+](=O)[O-])c1	-5	17	-4%	6%	9	0%
COc1ccc(N(CC(C)C)S(=O)(=O)c2nnc(NC(=O)CC(C)C)s2)cc1	2	11	3.7µM*	?	11	2%
CCN(CC)Cc1c(O)ccc2c(=O)c(-c3ccc4c(c3)OCCO4)coc12	-2	1	3.3µM*	10µM*	?	28µM*
CN(Cc1nc2ccccc2c(=O)[nH]1)C(=O)c1cc2c(s1)CCCCC2	-7	35	23µM*	16µM*	-9	·
Cc1ccc(OCC(=O)N(Cc2ccc(N(C)C)cc2)C2CCS(=O)(=O)C2)cc1 (stereo not given)	8	-3	2%	0%	0	0%
SMILES	DRD3 agonist	IL-1B inflam inh	TDP1 cell CPT	DT40 TDP1 no CPT	D3 antag	ClpP mod
Cc1c(CCOC(=O)C23CC4CC(CC(C)(C4)C2)C3)sc[n+]1CC(=O)c1ccccc1	-14	?	23µM*	21µM*	10	0%
COc1ccc(C(=O)/C=C2\NCCc3cc(OC)c(OC)cc32)cc1OC	-7	?	16µM*	16µM*	-2	4%
CCn1c(C(=O)NCc2ccc(F)cc2)cc2oc3ccccc3c21	9	·	21µM*	?	·	4%
O=C(/C=C/c1ccccn1)c1cc(Cl)cc(Cl)c1O	-5	-80*	?	?	9	-23%
CCCc1nc(SCC(=O)Nc2ccc(N3CCOCC3)cc2)c2ccccc2n1	4	3	?	5.2µM*	9	-2%
CCOC(=O)c1nnc2cc(-c3ccc(Br)cc3)nn2c1C	5	12	-18%	-11%	15	-2%
COc1ccc(CC(N)c2csc(NC(=O)c3cccc(OC(F)(F)F)c3)n2)cc1 (stereo not given)	1	-60*	15µM*	12µM*	44	-5%
CCOc1ncccc1C(=O)NCc1ccccc1Cl	3	-9	3%	12%	-5	-2%
O=C(N/N=C/c1ccc[nH]1)c1ccccc1OCc1ccccc1Cl	14	-90*	?	?	3	·
CCN(Cc1ccncc1)Cc1ccc2c(c1)CN(C(=O)c1cccc3c(C)c(C)[nH]c13)CCO2	·	·	-3%	-20%	·	·
Oc1ccc(-c2cc(-c3ccc(O)cc3)nc(-c3ccccc3)n2)cc1	-1	-98*	?	?	3	·
CC(=O)c1ccc(-c2ccc(C(=O)N3CCCc4ccccc43)o2)cc1	-8	?	?	?	-21	·
CC(C)N(Cc1ccccc1)C(=O)COC(=O)C1CCCCC1	2	6	5%	-5%	1	1%
COc1ccc(C(=O)NCc2nnc(SCC(=O)c3ccccc3)n2C)cc1OC	1	13	-16%	-20%	25	2%
CCOc1ccc(NC(=S)N2CCC(C(=O)c3ccc(OC)cc3)CC2)cc1	-5	-7	16µM*	18µM*	13	0%
CC(C)(C)c1ccc(NC(=O)Nc2ccc3ccccc3n2)cc1	-4	0	-27%	-5%	2	-2%
Cc1cn2c(=O)cc(COC(=O)c3cccc(NC(=O)COc4ccccc4Cl)c3)nc2s1	1	·	?	?	·	-5%
